In the library only some 4% were active in any assay of this set; here they are far more common.
Arbovirus inh: antivirals against arbovirus infection. inhibition, % at 10 µM. arbovirus infection cell-based antiviral screen. 0.37% of 200,000 active; in the data active means inhibition above about 30%
KCC2 mod: modulators of human KCC2 chloride dependent transport; KCC2 cells, thallium flux FluoZin-2 fluorescence; AID 1456; 2.2% of 190,000 active; B-score of Tl+ flux slope (higher = more flux/activation; lower = inhibition) at 10 µM;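 active means thallium flux slope and its plate-corrected score both differing from the plate sample mean at a set confidence after two filtering rounds, in either direction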;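 further: slope of fluorescence scaled to starting intensity during 10 to 20 s after thallium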
HSV replic up: HSV replication enhancement. HSV replication augmentation in cells, fold increase. maximum fold increase. AID 1956. 0.005% of 220,000 active; in the data active means maximum fold increase above about 1.5; inconclusive means no clear call, values can overlap the other calls; tested in PC3 cells
Measles CPE: protection of cells from measles virus; Measles virus-infected cells, CPE protection, absorbance; protection (pct of control), % at 4 µM; 1.5% of 140,000 active; in the data active means protection mostly above about 24%, no sharp cut-off; inactive means mostly below about 26%
ROMK mod: modulators of human ROMK potassium channel; Tet-inducible ROMK, thallium flux fluorescence; actives lie on both sides; 2% of 130,000 active; B-score at 10 µM; P48048;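 active means signal ratio slope over the read window, or its plate-corrected B-score, at least 3 SD from the plate mean, either direction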;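 further: B-score of the F/F0 ratio slope over 7 to 12 s after thallium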
An asterisk follows results filed as active; i = inactive; ? = inconclusive; . = no result given.

SMILES | Arbovirus inh | KCC2 mod | HSV replic up | Measles CPE | ROMK mod
COC(=O)C1=NN(C(=O)c2ccccc2)C(C)(O)C1 (centres undefined) | 8 | . | i | 14 | 1.6
CC(c1ccccc1)N1C(=O)/C(=C/c2ccncc2)SC1=S (centres undefined) | . | -0.011 | i | . | .
S=c1[nH]nc(-c2ccco2)n1/N=C/c1cccc(Cl)c1Cl | -3 | 49* | i | 7 | 0.47
Cc1cc(-c2nnc(SCC(=O)Nc3nccs3)o2)no1 | . | 1.1 | i | . | .
CN1C(=O)/C(=N\OC(=O)c2ccccc2Cl)c2ccccc21 | -3 | 0.71 | i | . | -3.3
O=C(Nc1cccc2ccccc12)c1ccc(OC(=S)N2CCOCC2)cc1 | -6 | -0.73 | i | 109* | 0.69
O=c1oc2ccccc2c2c1ncn2C1CCCCC1 | -1 | . | i | 38* | 0.09
Cc1ccsc1/C=N/NC(=O)c1sccc1C | -3 | 5.7* | i | 1 | .
Cc1ccc(C(=O)N/N=C(/CC(=O)c2cccs2)C(F)(F)F)cc1 | 24 | 64* | i | 36 | .
OC(COCc1ccc(Cl)cc1)CN1CCc2ccccc2C1 (centres undefined) | 1 | 1.8 | i | 18 | -1.5
CCOC1(C(F)(F)F)NC(=O)N(Cc2ccc(OC)cc2)C1=O (centres undefined) | 3 | 0.0077 | i | 34* | -0.079
CC1=CC(=O)c2c(O)ccc(O)c2C1=O | -4 | -5.1* | i | . | .
Cc1cccc(-n2c(-c3ccncc3)n[nH]c2=S)c1 | 8 | 0.0031 | i | 5 | .
CC1CC(C)(C)CC2(C1)NC(=O)N(CC(=O)NCCc1c[nH]c3ccccc13)C2=O (centres undefined) | 32* | 0.0077 | i | 6 | -0.015
Cc1ccc(-n2nnc(-c3cnc4ccccc4c3)n2)cc1 | -5 | 0.6 | . | . | .
CC(=O)Nc1ccc(NC(=O)N2CCCCC2)cc1 | 5 | . | i | 18 | .
Cn1c(=O)n(C)c2cc(S(=O)(=O)N3CCOCC3)ccc21 | -3 | 0.28 | i | 13 | .
CCc1cccc(C)c1NC(=O)CN(C)Cc1ccc(Br)cc1 | 42* | -1.2 | i | . | -0.48
S=c1[nH]nc(COc2ccccc2)n1/N=C/c1ccco1 | 0 | -0.08 | i | . | .
CCOC(=O)N1CCN(C(=O)NC23CC4CC(CC(C4)C2)C3)CC1 | 9 | -3.4* | i | 3 | -0.15
COCCN(C(=O)Nc1ccccc1)c1ccccc1C | 2 | -0.014 | i | 58* | .
CCn1cc(C(=O)NC2CCC(C)CC2)c(=O)c2cc(S(=O)(=O)N3CCCCC3)ccc21 (centres undefined) | -28 | -0.48 | i | 91* | .
Cc1ccc(Nc2nnc(-c3ccc(N4CCOCC4)c([N+](=O)[O-])c3)c3ccccc23)cc1 | -12 | -1.8 | i | 35* | .
CC1(C)Cc2ccccc2-c2c1c(=O)n(Cc1ccccc1)c1nnnn21 | -8 | . | i | 2 | 0.32
CC(=O)Nc1ccc(N(C)S(C)(=O)=O)cc1 | 0 | -1.7 | i | 39* | -0.15
SMILES | Arbovirus inh | KCC2 mod | HSV replic up | Measles CPE | ROMK mod
COC(=O)NC(=S)Nc1ccc(Oc2ccc(Cl)cc2Cl)c(Cl)c1 | -24 | 11* | i | 1 | 0.73
COC(=O)c1ccc(Oc2ccc(C(F)(F)F)cn2)cc1 | 12 | 0.65 | i | . | 0.42
Cc1ccc(C)c(-n2c(-c3ccc(Br)cc3)csc2=NC(=O)c2ccccc2F)c1 | . | -0.35 | i | . | .
Cc1cc(S(N)(=O)=O)c(N)c(S(N)(=O)=O)c1 | . | -0.11 | i | . | .
COc1ccc(/C=N/NC(=O)c2ccc(=O)n(C)c2)cc1OC | 3 | . | i | . | 0.061
S=c1[nH]nc(-c2ccc3ccccc3n2)n1-c1ccccc1 | -2 | 1.6 | i | 17 | .
CCOC(=O)Cc1csc(NC(=S)NC(=O)c2ccccc2)n1 | -6 | 52* | i | 4 | -0.28
CCc1ccc(NC(=O)C(=O)NNC(=O)COc2cccc(OC)c2)cc1 | 5 | 18* | i | 5 | 2.8*
COc1cccc(C(=O)Nc2ccc(S(=O)(=O)Nc3nccc(C)n3)cc2)c1 | 8 | 1.3 | i | 30* | -0.29
CN1CCN(CC(=O)Nc2cc(N(C)C)nc3ccccc23)CC1 | 7 | 0.12 | i | . | 0.027
Cc1nn(-c2cccc(Cl)c2)c2nc(C(F)(F)F)[nH]c(=O)c12 | 30 | 3.7 | i | 24 | .
Cn1cnnc1SCC(=O)Nc1sc2c(c1C#N)CCCCC2 | 10 | -1.4 | i | 32* | 0.93

Source: PubChem (several laboratories)
